Bioassay records: PubChem, National Center for Advancing Translational Sciences (NCATS)
PGK inhibitor: qHTS Assay to Find Inhibitors of Phosphoglycerate Kinase; Potency, µM (top dose mostly 57.5 µM), for the others: at the top dose activity change, negative = inhibition, most hits filed as inhibitors; PGK/GAPDH coupled, Kinase-Glo luminescence, 60 min; AID 602233, 2012; hit rate 0.043% among 380,000; further: on the % scale 0 is the no-effect control and ±100 the full control effect; nearly all actives have a fitted effect of over 60% in size
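Luminescent ATP detection (Kinase-Glo Plus) follows a 60-minute room-temperature incubation, with wells lacking PGK as controls. Buffer: 100 mM TEA (pH 7.6), 5 mM MgCl2, 0.01% Tween-20. Coupling enzyme GAPDH (100 nM final) supplies unstable 1,3-BPG in-well.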
POLB inh: qHTS Assay for Inhibitors of DNA Polymerase Beta. hit rate 1.3% among 340,000. P06746. AID 485314, 2010. Pol beta primer extension/strand displacement, fluorescence kinetic. Potency, µM (top dose mostly 114 µM), for inactives: at the highest dose activity change, negative = inhibition, usual class: inhibitors; further: on the % scale 0 is the no-effect control and ±100 the full control effect
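Kinetic readout of DNA synthesis with strand displacement by Pol beta. Compound and 10 nM enzyme sit 15 min at room temperature; 50 nM substrate starts the reaction, read immediately and at 10 min.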
Pol eta inh-1: qHTS for Inhibitors of Polymerase Eta. DNA polymerase eta (Homo sapiens), Q9Y253. recombinant Pol eta, fluorescent DNA replication assay. Potency, µM (highest dose often 114 µM), for inactives: at the top dose activity change, negative = inhibition, most hits filed as inhibitors. hit rate 1.2% among 390,000. AID 588591, 2011; further: on the % scale 0 is the no-effect control and ±100 the full control effect
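Pol eta (10 nM) was preincubated with compounds for 15 min at room temperature, after which fluorescent replication substrate (50 nM final) was added to start the reaction. Fluorescence was read kinetically at 0 and 10 min.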
FEN1 inh-1: qHTS Assay for the Inhibitors of Human Flap endonuclease 1 (FEN1); P39748; Recombinant FEN1 flap cleavage, fluorescence, 15 min; Potency, µM (highest dose often 114 µM), inactives show at the highest dose activity change, negative = inhibition, most hits filed as inhibitors; hit rate 0.35% among 390,000; further: on the % scale 0 is the no-effect control and ±100 the full control effect; nearly all actives have a fitted effect of over 65% in size
Target sequence (P39748 whole entry, looked up): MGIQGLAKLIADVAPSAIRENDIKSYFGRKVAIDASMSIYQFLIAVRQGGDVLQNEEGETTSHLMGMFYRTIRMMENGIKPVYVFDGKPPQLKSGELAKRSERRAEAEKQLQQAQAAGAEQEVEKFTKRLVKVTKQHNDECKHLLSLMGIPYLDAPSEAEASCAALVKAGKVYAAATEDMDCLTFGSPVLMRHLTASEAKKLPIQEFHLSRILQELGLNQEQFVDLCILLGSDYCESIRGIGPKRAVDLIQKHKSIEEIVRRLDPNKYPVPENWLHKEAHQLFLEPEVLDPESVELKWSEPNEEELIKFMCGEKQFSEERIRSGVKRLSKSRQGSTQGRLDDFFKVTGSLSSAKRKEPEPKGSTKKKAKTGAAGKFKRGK
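Compounds are tested as a concentration series against 10 nM FEN1; after a 15 min room-temperature preincubation, 50 nM substrate starts cleavage, with plate reads at 0 and 15 min. Normalized responses are fitted by a Hill equation.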
Pol iota inh: qHTS for Inhibitors of Polymerase Iota | AID 588590, 2011 | DNA polymerase iota (Homo sapiens), Q9UNA4 | hit rate 1% among 390,000 | Potency, µM (series often up to 115 µM), for inactives: at the highest dose activity, negative = inhibition, actives largely listed as inhibitors | Pol iota fluorescent replication assay, 10 min
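Fluorescent replication assay read twice, at 0 min and 10 min after adding 50 nM (final) substrate. Enzyme (10 nM) and compounds were first incubated 15 min at room temperature; enzyme-free buffer wells were negative controls.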
Pol kappa inh-1: qHTS for Inhibitors of Polymerase Kappa; purified Pol kappa, fluorescent DNA synthesis assay, 10 min; Potency, µM (doses to about 107 µM), inactives show top-dose activity, negative = inhibition, hits mostly inhibitors; hit rate 0.53% among 400,000; AID 588579, 2011; further: on the % scale 0 is the no-effect control and ±100 the full control effect
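Kinetic fluorescence readout at 0 and 10 min followed reaction start with substrate at 50 nM final. Beforehand, enzyme (10 nM Pol kappa) stood 15 min with compound at room temperature; buffer-only wells were negative controls.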
Pol kappa inh-2: qHTS for Inhibitors of Polymerase Kappa: Confirmatory Assay for Cherry-picked Compounds; shares compounds with Pol eta inh-1; purified Pol-kappa, fluorescent strand-displacement substrate; Potency, µM, actives largely listed as inhibitors; hit rate 76% among 920; AID 720501, 2013
Pol eta inh-2: qHTS for Inhibitors of Polymerase Eta: Confirmatory Assay for Cherry-picked Compounds; shares compounds with Pol eta inh-1; Pol eta primer extension, TAMRA/BHQ fluorescence, 10 min; Potency, µM, most hits filed as inhibitors; hit rate 64% among 2,600
FEN1 inh-2: qHTS Assay for the Inhibitors of FEN1: Confirmatory Assay for Cherry-picked Compounds; shares compounds with FEN1 inh-1; FEN1 flap cleavage, TAMRA/BHQ2 fluorogenic DNA substrate; Potency, µM, most hits filed as inhibitors; hit rate 79% among 880; AID 720498, 2013; further: nearly all actives have a fitted effect of over 60% in size
Active calls of the source: *; i = inactive; ? = inconclusive; . = not tested or not shown; [ ] = remark or other dose. Only some compounds are listed: those with a hit (about 2.4% of all), similar ones and a draw of the others. The call rests on the fitted dose curve; in most records, active means well fitted curve in the direction sought with a large enough effect; inconclusive means small, poorly fitted or top-dose-only effect, or another doubt; inactive means no such curve, though single readings can be large; an effect the other way counts as inactive or inconclusive. Potency means the concentration at half of the fitted maximal effect.

SMILES	PGK inhibitor	POLB inh	Pol eta inh-1	FEN1 inh-1	Pol iota inh	Pol kappa inh-1	Pol eta inh-2	FEN1 inh-2	others
Cc1c(Cl)cnc(NC(=O)COC(=O)c2ccc([N+](=O)[O-])s2)c1Cl	-8.3%	28.2µM*	17.8µM*	?	25.1µM*	-44.2%	84.9*	8.49*
O=c1cc(-c2ccc(O)cc2)oc2ccc3ccccc3c12	?	.	?	?	39.8µM*	-24.2%	.	?	Pol kappa inh-2=?
N=C1/C(=C\c2coc3ccc(O)cc3c2=O)C(=O)N=C2SC=CN12	-7.3%	3.98µM*	12.6µM*	50.1µM*	?	?	19*	?
Cc1nc2ccccc2nc1/C=C/c1ccc(N(C)C)cc1	.	.	.	?	19.7%	-10.1%	.	.
CN(C)c1ccc2nc3ccc(=O)cc-3sc2c1	?	.	39.8µM*	.	.	.	?	42.6*
CC1CC(Nc2cccc(O)c2)=CC(=O)O1 (stereo unspecified)	i	7.9%	-10.4%	-0.4%	-6.7%	-2.0%	.	.
COc1ccc(/C=N/NC(=O)c2[nH]c3ccc(Cl)cc3c2-c2ccccc2)c(C(=O)O)c1OC	-13.9%	-19.6%	79.4µM*	?	27.1%	-6.1%	37.9*	37.9*
CCCN1CNc2c(c(=O)[nH]c(=S)n2CCc2cccc(C)c2)C1	.	.	.	2.3%	36.4%	-5.5%	.	.
O=C1/C(=C/c2cccc(O)c2)SC(=S)N1CC1CCCO1 (stereo unspecified)	-5.7%	5.6%	-18.4%	-1.3%	27.8%	4.8%	.	.
COc1cc2c(NC3CCN(C)CC3)nc(N3CCN(C)CC3)nc2cc1OCCCN(C)C	.	.	.	?	?	-20.1%	.	.
CCc1ccc(NC(=O)c2nc(SCc3ccccc3F)ncc2Cl)cc1	.	.	.	7.3%	24.4%	5.0%	.	.
CCOc1cc(/C=C2\SC(=S)N(C(C(=O)O)c3ccccc3)C2=O)ccc1O (stereo unspecified)	i	?	?	?	28.2µM*	?	.	84.9*	Pol kappa inh-2=42.3*
Cn1c(=O)c2c(nc(NCc3ccco3)n2CC(O)COc2ccccc2)n(C)c1=O (stereo unspecified)	-4.5%	?	-9.6%	-9.7%	-2.5%	-15.3%	.	.
O=C(Nc1ccc2[nH]c(=O)[nH]c2c1)c1ccc([N+](=O)[O-])o1	-15.1%	.	56.2µM*	-23.9%	?	-13.2%	?	42.6*	Pol kappa inh-2=?
Cc1ccc(C)c(Nc2nc3c(S(=O)(=O)c4ccc(Br)cc4)nnn3c3ccsc23)c1	-3.3%	17.8µM*	-25.5%	?	44.7µM*	?	.	?	Pol kappa inh-2=21.2*
Cc1csc(N=Cc2ccc([N+](=O)[O-])o2)n1	-13.2%	.	17.8µM*	.	.	.	?	30.1*
O=C(Nc1ccc(F)cc1)Nc1ccc2snnc2c1	6.3%	8.7%	-13.6%	-5.4%	7.6%	-8.0%	.	.
O=C(Cn1c(SCC(=O)N2CCc3ccccc32)nc2ccccc21)NC1CCCC1	i	6.3%	-7.9%	23.3%	-6.3%	7.1%	.	.
CCCSc1ncc(Cl)c(C(=O)Nc2sc3c(c2C(=O)NCC)CCCC3)n1	.	20.5%	.	-3.8%	32.7%	-8.6%	.	.
CCOc1cc(-c2ccc3c(c2)OCO3)cc(=[O+]CC)c2c(C)oc(C)c12	.	.	.	44.7µM*	50.1µM*	50.1µM*	47.8*	?	Pol kappa inh-2=?
Cn1cc(/C=C/c2cc[n+](C)cc2)c2cc(F)ccc21	0.0%	?	?	44.7µM*	44.9%	-18.1%	.	37.9*
CCc1cnc2ccccc2c1/C=C/c1ccc(N(C)C)cc1	.	.	.	-31.6%	-14.7%	-19.9%	.	.
N#C/C(=C\c1ccccc1C(=O)O)c1nc2ccccc2[nH]1	-0.7%	40.7%	-14.1%	-2.5%	190.1%	-7.3%	.	.
O=C1NC(=O)/C(=C/c2ccc(-c3cc(C(=O)O)ccc3Cl)o2)S1	?	31.6µM*	20µM*	20µM*	39.8µM*	56.2µM*	?	37.9*
CCOC(=O)c1cc(NC(=O)/C=C\C(=O)O)ccc1Cl	-7.1%	0.1%	-12.6%	10.0%	77.9%	5.7%	.	.
SMILES	PGK inhibitor	POLB inh	Pol eta inh-1	FEN1 inh-1	Pol iota inh	Pol kappa inh-1	Pol eta inh-2	FEN1 inh-2	others
Cc1cc(C)c2oc(-c3cccc(NC(=O)COc4ccc(Cl)cc4C)c3C)nc2c1	.	.	.	1.9%	-19.7%	-8.2%	.	.
O=C(O)/C(=C\c1ccc(C(F)(F)F)cc1)c1ccc(S(=O)(=O)N2CCCC2)s1	0.2%	.	-1.5%	1.1%	-5.2%	-13.7%	.	.
Cc1cc(C)c2c(=O)nc(SCc3ccccc3C)n(C3CC3)c2n1	i	-1.0%	-9.5%	6.4%	-5.7%	-4.9%[60.1 µM]	.	.
O=C(NCCCO)c1ccc2nc(-c3ccco3)c(-c3ccco3)nc2c1	-5.9%	28.2µM*	7.94µM*	12.6µM*	10µM*	28.2µM*	19*	67.5*	Pol kappa inh-2=18.9*
O=C1c2ccccc2C(=O)c2c(O)c(O)cc(O)c21	?	.	31.6µM*	?	79.4µM*	50.1µM*	42.6*	37.9*	Pol kappa inh-2=75.2*
Cc1cc(N)c2cc(NC(=O)/C=C/c3ccccc3Cl)ccc2n1	-6.8%	50.1µM*	?	?	47.8%	-24.8%	67.5*	75.7*
OCCCNc1c2ccccc2nc2ccccc12	i	17.8µM*	-2.6%	22.4µM*	22.4µM*	79.4µM*	.	21.3*	Pol kappa inh-2=?
COc1cc2cc3c(N)c(C(=O)Nc4sc(C)c(C)c4C#N)sc3nc2cc1OC	.	7.94µM*	28.2µM*	50.1µM*	7.94µM*	31.6µM*	30.1*	42.6*
CN(C)C(=O)CCc1nc2sc3c(c2c(=O)[nH]1)CCCC3	i	-0.5%	-15.2%	-0.5%	-6.6%	-4.8%	.	.
Nc1nc2[nH]cc(CCc3ccc(C(=O)N[C@@H](CCC(=O)O)C(=O)O)cc3)c2c(=O)[nH]1	.	.	.	2.6%	13.5%	?	.	.
